Source: PubChem (National Center for Advancing Translational Sciences (NCATS))
TDP1 cell CPT – DT40-hTDP1 cell growth loss with CPT; chicken DT40 Tdp1-/-;hTDP1 cells + 20 nM CPT, ATP luminescence, 48 h; Potency, µM (highest dose often 46.2 µM), most hits filed as inhibitors; actives 12% (n = 420,000); AID 686979; also: nearly all actives have a fitted effect of over 55% in size
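Chicken DT40 Tdp1-/- cells complemented with human TDP1, 400 cells/well, exposed to compounds plus 20 nM camptothecin for at least 48 h at 37 C; viability read as ATP content by CellTiter-Glo luminescence.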
HT1080 IDH1KD tx – HT-1080 IDH1 knockdown cell toxicity (counter line). HT-1080 IDH1 knockdown viability, ATP luminescence, 48 h. Potency, µM (highest dose often 46.1 µM), hits mostly cytotoxic. actives 2% (n = 360,000). AID 686971
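Viability of IDH1-knockdown HT-1080 fibrosarcoma cells was assessed by CellTiter-Glo after 48 h at 37 °C with titrated compound; concentration-effect curves were classified by fit quality and response size.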
ELG1 DNA repair – inhibitors of ELG1-dependent DNA repair in HEK293T cells; HEK293T ELG1-luciferase reporter, luminescence, 16 h; DNA damage induced by 5-fluorouridine; Potency, µM (top dose mostly 46.1 µM), usual class: inhibitors; actives 2.3% (n = 330,000); also: nearly all actives have a fitted effect of over 55% in size
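In this reporter screen, reduction of luminescence relative to DMSO vehicle indicated activity. Compounds and 5-fluorouridine were added together to 2,000 cells per well, incubated for 16 hr at 37 °C, then developed with ONE-Glo.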
TDP1 cell noCPT – qHTS for Inhibitors of human tyrosyl-DNA phosphodiesterase 1 (TDP1): qHTS in cells in absence of CPT; AID 686978, 2013; Potency, µM (series often up to 46.2 µM), hits mostly inhibitors; actives 15% (n = 420,000); DT40 Tdp1-/- hTDP1 cells, no CPT, ATP luminescence, 48 h; also: nearly all actives have a fitted effect of over 55% in size
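Growth kinetics read by CellTiter-Glo luminescence after ≥48 hr at 37 °C. Cells: DT40 Tdp1-/- stably carrying human TDP1, 400 per well, compound exposure in the absence of CPT (DMSO vehicle).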
HT1080NT lethal – kills 2HG-producing HT-1080-NT fibrosarcoma cells; Potency, µM (highest dose often 46.1 µM), most hits filed as cytotoxic; actives 1.6% (n = 360,000); HT-1080-NT fibrosarcoma viability, CellTiter-Glo ATP luminescence, 48 h; AID 686970;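 also: NT is the 2HG producing partner of a matched IDH1 knockdown line; nearly all actives have a fitted effect of over 55% in size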
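Viability of the 2HG-overproducing fibrosarcoma line after 48 hours of compound exposure at 37 degrees C was determined by luminescence with CellTiter-Glo, and concentration-effect curves were then fitted and categorized.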
IL1B secr inh – inhibitors of inflammasome signaling (IL-1 beta secretion); THP-1 LPS/ATP IL-1B secretion, AlphaLISA, 16 h; active compounds read low; activity change, % at 57.5 µM; actives 4.7% (n = 360,000); in the data active = activity change below about -50%; inconclusive = mostly about -30% to -49%
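THP-1 cells pretreated 1 hr with compounds (up to 57.5 uM final), then stimulated with LPS (250 ng/mL final) plus ATP (1.25 mM final); secreted IL-1B measured by AlphaLISA after 16 hr, decreased signal indicating inhibition.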
Hits are given with their value. A selection: hits, their analogues and other compounds. The true share with any hit is near 19%. Unless noted, calls follow the shape of the dose curve; as a rule, active = well fitted curve in the direction sought with a large enough effect; inconclusive = small, poorly fitted or top-dose-only effect, or another doubt; inactive = no such curve, though single readings can be large; an effect the other way counts as inactive or inconclusive.

`CCOc1ccc(CNC(=O)c2cnc(SC)nc2CC)cc1` gave TDP1 cell CPT inactive and TDP1 cell noCPT inactive.
Screening COc1ccc2c(c1)C1(Nc3ccccc3-c3nc4ccccc4n31)C(=O)N2C (configuration not stated) returned TDP1 cell CPT inconclusive, HT1080 IDH1KD tx inactive, ELG1 DNA repair inactive, TDP1 cell noCPT 20.6µM, HT1080NT lethal inactive and IL1B secr inh inactive.
`CCn1cc2nc(SCc3ccc(F)cc3)n(Cc3ccc(Cl)cc3)c(=O)c2n1` gave TDP1 cell CPT 6.51µM and TDP1 cell noCPT 3.26µM.
`Cc1cccc([C@H]2[C@@H]3C=CCC[C@@H]3C(=O)N2Cc2ccccc2)c1` gave TDP1 cell CPT inconclusive, HT1080 IDH1KD tx inactive, ELG1 DNA repair inactive, TDP1 cell noCPT inconclusive, HT1080NT lethal inactive and IL1B secr inh inactive.
For CN1CCN(S(=O)(=O)c2ccc(CNC(=O)c3ccccc3)s2)CC1 the results were TDP1 cell CPT inactive, HT1080 IDH1KD tx inactive, ELG1 DNA repair inactive, TDP1 cell noCPT inactive, HT1080NT lethal inactive and IL1B secr inh inactive.
For COCCn1c(SCC(=O)c2cc(C)n(C)c2C)nc2ccccc2c1=O the results were TDP1 cell CPT inconclusive, HT1080 IDH1KD tx inactive, ELG1 DNA repair inactive, TDP1 cell noCPT 13µM, HT1080NT lethal inactive and IL1B secr inh inconclusive.
For CC(C)CN(C(=O)COC(=O)c1ccc2c(c1)OCCO2)c1c(N)n(Cc2ccccc2)c(=O)[nH]c1=O the results were TDP1 cell CPT inactive, HT1080 IDH1KD tx inactive, ELG1 DNA repair inactive, TDP1 cell noCPT inactive, HT1080NT lethal inactive and IL1B secr inh inactive.
Screening O=C(CSc1nnc(CNC(=O)c2ccco2)o1)Nc1cccc(F)c1 returned TDP1 cell CPT inactive, HT1080 IDH1KD tx inactive, ELG1 DNA repair inactive, TDP1 cell noCPT inactive, HT1080NT lethal inactive and IL1B secr inh inactive.
`Cc1ccc(C)c(NC(=O)COC(=O)CNC(=O)C2CCCCC2)c1` gave TDP1 cell CPT inactive, HT1080 IDH1KD tx inactive, ELG1 DNA repair inconclusive, TDP1 cell noCPT inactive, HT1080NT lethal inactive and IL1B secr inh inactive.
For CC(C)[C@H](NS(=O)(=O)c1ccccc1)C(=O)Nc1nccs1 the results were TDP1 cell CPT inactive, HT1080 IDH1KD tx inactive, ELG1 DNA repair inactive, TDP1 cell noCPT inactive, HT1080NT lethal inactive and IL1B secr inh inactive.
For COc1ccc(/C=N/NC(=O)c2cccc([N+](=O)[O-])c2)cc1O the results were TDP1 cell CPT inactive, HT1080 IDH1KD tx inactive, ELG1 DNA repair inactive, TDP1 cell noCPT inconclusive, HT1080NT lethal inactive and IL1B secr inh inactive.
For CC(C)c1ccc(C(O)Cc2nc3ccccc3n2C)cc1 (configuration not stated) the results were TDP1 cell CPT inactive, HT1080 IDH1KD tx inactive, ELG1 DNA repair inconclusive, TDP1 cell noCPT inconclusive, HT1080NT lethal inactive and IL1B secr inh inactive.
For Cc1ccc2oc(C(=O)N(C)CCC(O)c3ccccc3)c(C)c2c1 (configuration not stated) the results were TDP1 cell CPT inconclusive, HT1080 IDH1KD tx inactive, ELG1 DNA repair inactive, TDP1 cell noCPT inconclusive, HT1080NT lethal inactive and IL1B secr inh inactive.
Screening O=C(/C=C/c1cccc(Br)c1)c1ccc2c(c1)OCO2 returned TDP1 cell CPT inconclusive, HT1080 IDH1KD tx inconclusive, ELG1 DNA repair inconclusive, TDP1 cell noCPT inconclusive, HT1080NT lethal inconclusive and IL1B secr inh -104.
COc1ccc(CCNC(=O)CSc2nc(-c3ccc(F)cc3)cc(C(F)(F)F)n2)cc1OC was read as TDP1 cell CPT 18.4µM and TDP1 cell noCPT inconclusive.
Screening N#Cc1nc(N2CCCCC2)nc(N2CCOCC2)n1 returned TDP1 cell CPT 13µM, HT1080 IDH1KD tx inactive, ELG1 DNA repair inconclusive, TDP1 cell noCPT 16.4µM, HT1080NT lethal inactive and IL1B secr inh -55.3.
`O=C(O)[C@@H]1CSCN1` gave TDP1 cell CPT inactive and TDP1 cell noCPT inactive.
CCCn1c(=O)n(C)c(=O)c2c(SCC(=O)Nc3cc(C)on3)nc(C(C)(C)C)nc21 was read as TDP1 cell CPT inconclusive, HT1080 IDH1KD tx inactive, ELG1 DNA repair 8.2µM, TDP1 cell noCPT inconclusive, HT1080NT lethal inactive and IL1B secr inh inactive.
Screening Cc1ccc(S(=O)(=O)N2CCOCC2)cc1C(=O)N(Cc1nnc(-c2ccccc2Cl)o1)C1CC1 returned TDP1 cell CPT inconclusive, HT1080 IDH1KD tx inactive, ELG1 DNA repair 10µM, TDP1 cell noCPT inconclusive, HT1080NT lethal inactive and IL1B secr inh inactive.
For Cc1nn(C)c(C)c1NC(=O)COc1ccc(Cl)cc1 the results were TDP1 cell CPT 6.5µM, HT1080 IDH1KD tx inactive, ELG1 DNA repair inactive, TDP1 cell noCPT 2.6µM, HT1080NT lethal inactive and IL1B secr inh inactive.
Cc1c(NS(=O)(=O)c2ccc(NCCN3CCOCC3)c([N+](=O)[O-])c2)c(=O)n(-c2ccccc2)n1C was read as TDP1 cell CPT inactive, HT1080 IDH1KD tx inactive, ELG1 DNA repair inactive, TDP1 cell noCPT inactive, HT1080NT lethal inactive and IL1B secr inh inactive.
For COc1ccc(-c2nc3ccccc3s2)cc1NC(=O)c1cc(OC)c(OC)c(OC)c1 the results were TDP1 cell CPT inconclusive and TDP1 cell noCPT inactive.
Screening Cc1cc(=O)[nH]c(SCc2ccc(Cl)cc2Cl)n1 returned TDP1 cell CPT inactive, HT1080 IDH1KD tx inactive, ELG1 DNA repair inconclusive, TDP1 cell noCPT 23.1µM, HT1080NT lethal inactive and IL1B secr inh inactive.
`Cc1cccc(NC(=O)CNC(=O)COc2ccc(C(=O)c3ccc(F)cc3)cc2)c1C` gave TDP1 cell CPT 18.4µM, HT1080 IDH1KD tx inactive, ELG1 DNA repair inconclusive, TDP1 cell noCPT 10.3µM, HT1080NT lethal inactive and IL1B secr inh inactive.
Screening C[C@H]1[C@H](C)CC[C@]2(C(=O)O)CC[C@]3(C)C(=CC[C@@H]4[C@@]5(C)C[C@@H](O)[C@H](O)C(C)(C)[C@@H]5CC[C@]43C)[C@H]12 returned TDP1 cell CPT inconclusive, HT1080 IDH1KD tx inactive, ELG1 DNA repair inconclusive, TDP1 cell noCPT inconclusive, HT1080NT lethal inactive and IL1B secr inh inactive.
COc1cc(/C=C2\SC(=O)N(CCNC(=O)c3cnc(C)cn3)C2=O)cc(OC)c1OC was read as TDP1 cell CPT inconclusive, HT1080 IDH1KD tx inactive, ELG1 DNA repair inconclusive, TDP1 cell noCPT 18µM, HT1080NT lethal inactive and IL1B secr inh inactive.
`c1ccc(C2=Nc3cccnc3C(c3ccccc3)=NN2)cc1` gave TDP1 cell CPT inactive, HT1080 IDH1KD tx inactive, ELG1 DNA repair inconclusive, TDP1 cell noCPT inactive, HT1080NT lethal inactive and IL1B secr inh inactive.
Screening Cc1cc(C)c(-c2n[nH]c3c2C(c2ccccc2F)N(Cc2ccco2)C3=O)c(O)c1 (configuration not stated) returned TDP1 cell CPT 20.6µM and TDP1 cell noCPT 20.6µM.
